Assay [1] in a line: NCI Yeast Anticancer Drug Screen. Data for the rad50 strain (AID 155).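 Also: 0% = growth of vehicle-only cultures of the same strain.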 As to conditions: S. cerevisiae rad50 strain growth inhibition; at 50.0 µM; active compounds read high. The procedure, abridged: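 Compounds were tested on a yeast strain with an engineered DNA damage repair alteration; the reported value is growth inhibition normalised to vehicle treatment.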
Assay [2] in a line: NCI Yeast Anticancer Drug Screen. Data for the mec2-1 strain (AID 157). Particulars: S. cerevisiae mec2-1 strain, at 50.0 µM, active compounds read high. Put shortly: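 Strain: mec2-1 (DNA repair/cell cycle alteration). Compound exposure, then growth measured; inhibition expressed relative to vehicle.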
Assay [3] can be described thus: NCI Yeast Anticancer Drug Screen. Data for the sgs1 mgt1 strain (AID 161).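 Also: 0% = growth of cultures given vehicle only.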 As to conditions: S. cerevisiae sgs1 mgt1 strain, at 50.0 µM, active compounds read high. Put shortly:
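Genetically altered yeast, compound exposure, growth inhibition relative to vehicle.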

Assay [4] can be described thus: NCI Yeast Anticancer Drug Screen. Data for the cln2 rad14 strain (AID 165).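 Also: 0% = growth equal to vehicle treated cultures.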 Particulars: S. cerevisiae cln2 rad14 strain, at 50.0 µM, active compounds read high. The procedure, abridged: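 Compounds are applied to the cln2 rad14 yeast strain, and growth is then compared with that of vehicle-treated cultures to give inhibition.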
The nature of assay [5]: NCI Yeast Anticancer Drug Screen. Data for the bub3 strain (AID 167). Particulars: S. cerevisiae bub3 mutant strain, at 50.0 µM, active compounds read high. Put shortly:
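Growth of a checkpoint-deficient yeast mutant is measured after compound exposure. Values represent inhibition relative to vehicle.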

Assay [6] is described as follows: NCI Yeast Anticancer Drug Screen. Data for the mlh1 rad18 strain (AID 175). As to conditions: S. cerevisiae mlh1 rad18 strain growth inhibition; at 50.0 µM; active compounds read high. Put shortly: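 Read-out is yeast growth inhibition, calculated against vehicle-only controls. The compound was applied to a strain engineered with DNA damage repair alterations.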

Structures are written as SMILES. Compounds without any hit were thinned out: in the full panel of roughly 79,000, 15% have a hit. Unmarked numbers belong to inactive results. Activity calls are given as the source filed them. Rule as the data show it: active = growth inhibition above about 70%; inactive = the rest.

Regarding `O=c1[nH]c(=O)c2nnoc2[nH]1`, the growth inhibition in assay [1] was 12.4%; in assay [2] it was 7.65%; in assay [3], 4.55%; in assay [4] it was -20.2%; in assay [5] it was 7.4%; in assay [6], -16.5%.
Take `CC1(C)OCC(C2OC3OC(C)(C)OC3C2c2ccccc2)O1` (stereo not given): the growth inhibition in assay [1] was -3.55%; in assay [2], -9%; in assay [3], -31.1%; in assay [4], 1.4%; in assay [5], -2.8%; in assay [6], 2.2%.
In the case of `Nc1cc(S(N)(=O)=O)ccc1O`, the growth inhibition is 10.3% in assay [1]; -11.6% in assay [2]; -21.9% in assay [3]; -10.6% in assay [4]; -12% in assay [5]; 12.4% in assay [6].
As for `CSc1nc(NC2OCC(OC(C)=O)C(OC(C)=O)C2OC(C)=O)c(N=C(C)C(C)=O)c(=O)[nH]1` (stereo not given), the growth inhibition was -3.9% in assay [1]; 17.7% in assay [2]; 15.2% in assay [3]; 4.95% in assay [4]; 3.05% in assay [5]; 12.8% in assay [6].
Take `Cn1ccnc1CCc1c(Cl)cccc1Cl`: the growth inhibition is -19.9% in assay [1]; -21.4% in assay [2]; -47.1% in assay [3]; 9.4% in assay [4]; -16.2% in assay [5]; -22.9% in assay [6].
In the case of `c1ccc(CCN2CCN(CCc3ccccn3)CC2)nc1`, the growth inhibition in assay [1] is 6.25%; in assay [2], 6%; in assay [3] it was -6.95%; in assay [4] it was -19.6%; in assay [5] it was 3.8%; in assay [6] it was 0.2%.
As to `CN/N=C(/c1nc2ccc([N+](=O)[O-])cc2[nH]c1=O)C(O)c1ccc(C(O)/C(=N\NC)c2nc3ccc([N+](=O)[O-])cc3[nH]c2=O)cc1` (stereo not given), the growth inhibition is 31.2% in assay [1]; -5.55% in assay [2]; 0.6% in assay [3]; -26.2% in assay [4]; -3.85% in assay [5]; 19.4% in assay [6].
On to `COCCOC(=O)c1ccccc1O`, for which the growth inhibition is 5.45% in assay [1]; 13.8% in assay [2]; 13.8% in assay [3]; 2.95% in assay [4]; -13.2% in assay [5]; -1.25% in assay [6].
As for `C1CCC(C2CCCC[N-]2)[N-]C1.C1CCC(C2CCCC[N-]2)[N-]C1.[Cl][Ru][Cl]` (stereo not given), the growth inhibition in assay [1] was 47%; in assay [2], 8.55%; in assay [3] it was 29.1%; in assay [4], 6.8%; in assay [5], -0.75%; in assay [6], 18.9%.
For the compound `Cc1ccccc1C1(O)c2cccc3cccc(c23)C1(O)c1ccccc1C` (stereo not given), the growth inhibition in assay [1] was 2.95%; in assay [2], 8.45%; in assay [3], -7.45%; in assay [4] it was -10.9%; in assay [5], 10.9%; in assay [6], -22.4%.
Turning to `CNC(=O)C1CCC(CC2CCCCC2)CC1` (stereo not given), the growth inhibition in assay [1] is 45.4%; in assay [2], 49.5%; in assay [3], 77.1% (active); in assay [4] it was 11.2%; in assay [5] it was 42.8%; in assay [6], 38.5%.
As to `NC(=O)C1=CC2C3C=CC2(O)C(=O)OC3O1` (stereo not given), the growth inhibition in assay [1] was -15.3%; in assay [2] it was -28.6%; in assay [3], -12.6%; in assay [4] it was 3.2%; in assay [5], -22.9%; in assay [6], -11.1%.
Regarding `O=C(CN1C(=O)CC(NC(=O)OCc2ccccc2)C1=O)NCC(=O)Oc1ccc([N+](=O)[O-])cc1` (stereo not given), the growth inhibition in assay [1] is 31.6%; in assay [2], 20.9%; in assay [3], 26.9%; in assay [4] it was 7.7%; in assay [5] it was 4%; in assay [6], 22.1%.
As to `N#CC(C(=O)O)C(c1c(Cl)cccc1Cl)C(C#N)C(=O)O` (stereo not given), the growth inhibition in assay [1] is 23.2%; in assay [2], -6.7%; in assay [3], -0.7%; in assay [4], -1.3%; in assay [5] it was 5.25%; in assay [6], 15.6%.
For `OC1COCOC1C(O)C1OCOCC1O` (stereo not given), the growth inhibition was 3% in assay [1]; 9.8% in assay [2]; 7.85% in assay [3]; 4.3% in assay [4]; -6.15% in assay [5]; 1.75% in assay [6].
With `S=c1ncnc2cc3[nH][nH]cc3cc12`, the growth inhibition is 1.95% in assay [1]; 2.5% in assay [2]; -5.35% in assay [3]; -33.5% in assay [4]; -7.95% in assay [5]; -2.25% in assay [6].
Consider `C[n+]1cccc(NC(=O)COc2ccc(Cl)c(Cl)c2)c1`, for which the growth inhibition in assay [1] is 15.3%; in assay [2], 3.95%; in assay [3] it was -5.4%; in assay [4] it was -18%; in assay [5], -1.75%; in assay [6] it was 21.5%.
`O=S(=O)(CC(Br)c1ccccc1)c1ccccc1` (stereo not given): the growth inhibition in assay [1] is 44.7%; in assay [2], 6.15%; in assay [3], 5.05%; in assay [4], -4.3%; in assay [5], 60.5%; in assay [6], 45%.
Take `CON(C)c1nc(N)c(C#N)c(C#N)c1C#N`: the growth inhibition in assay [1] is 4.35%; in assay [2] it was -23.7%; in assay [3] it was 3.3%; in assay [4], 13.4%; in assay [5] it was 15%; in assay [6], 7.45%.
With `CN(C)C(=O)/N=C1\SC(=Nc2ccccc2)C(=Nc2ccccc2)N1c1ccc([N+](=O)[O-])cc1`, the growth inhibition was -1.65% in assay [1]; 5.5% in assay [2]; -1.7% in assay [3]; 27.2% in assay [4]; 16.4% in assay [5]; -12.3% in assay [6].

For the origin of these results see PubChem BioAssay (NCI).
